Results taken from PubChem BioAssay AID574 (The Scripps Research Institute Molecular Screening Center, 2007).
The whole screen tested about 65,000 compounds, of which about 450 (0.69%) were called active. The sample as a whole holds a higher share of actives than the screen did. Values without a mark were called inactive.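 How the source made its calls: active means activation above a set limit, the screen-wide mean activation plus 3 SD (cut at about 8.5% in these data); inactive means the rest.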

Target: 5-hydroxytryptamine receptor 1E (Homo sapiens) (UniProt P28566)
Sequence (P28566 whole entry, looked up): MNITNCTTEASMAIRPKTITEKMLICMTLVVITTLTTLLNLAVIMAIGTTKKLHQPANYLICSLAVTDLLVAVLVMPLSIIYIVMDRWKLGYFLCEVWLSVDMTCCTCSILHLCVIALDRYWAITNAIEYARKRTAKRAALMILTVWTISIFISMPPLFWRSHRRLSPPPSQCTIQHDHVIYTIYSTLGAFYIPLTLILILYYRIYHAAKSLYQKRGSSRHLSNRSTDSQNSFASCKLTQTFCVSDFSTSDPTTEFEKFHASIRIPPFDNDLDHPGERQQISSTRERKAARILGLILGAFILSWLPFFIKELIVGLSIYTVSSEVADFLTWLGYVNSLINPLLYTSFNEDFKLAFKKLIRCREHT
Test: 5-HT1E receptor agonists, primary screen, cell-based, HTS (AID 574);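 further: 100% = positive control agonist at 1 µM giving full maximal response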
Details: CHO 5-HT1E Ga15 NFAT-bla reporter, FRET; at 6 µM; hits give high values; 0% DMSO wells, 100% control agonist wells

SMILES	activation
O=C(Nc1nnc(-c2ccc(Cl)cc2)o1)c1ccccc1Br	-0.9%
CC1CCCC(N2CCN(C(=O)c3ccc(F)cc3)CC2)C1 (configuration not stated)	-0.1%
O=C(c1ccc2c(c1)C(=O)N(c1ccc(Cl)cc1)C2=O)N1CCN(c2ccccn2)CC1	0.4%
CCOC(=O)N1CCN(C(=O)c2cnc3n(c2=O)CCS3)CC1	4.1%
CCOC(=O)c1sc(NC(=O)CCN2CCOCC2)c(C(=O)OCC)c1C	-0.8%
CC(C)OCCCNC(=O)CNC(=O)c1cccs1	1.3%
Clc1ccc(C=NC23CN4CN(CN(C4)C2)C3)cc1	-0.1%
CC1Cc2ccccc2N1C(=O)Cn1cnc2ccccc2c1=O (configuration not stated)	-0.8%
CC(=C1C(=O)c2ccccc2C1=O)N1CCN(c2ccccn2)CC1	0.2%
Cc1oc(-c2cccc(Cl)c2)[n+]([O-])c1C	0.2%
Cn1c(=O)cc(SCC(=O)N2CCCC2)c2cc(Cl)ccc21	-0.2%
CC1CCCC(NC(=O)CN2CCN(Cc3ccc(Cl)cc3)C2=O)C1C (configuration not stated)	-0.6%
C=CCC(NCCCO)c1cccc(OC)c1OC (configuration not stated)	10.3% (active)
Cc1cccc(NC(=O)CSc2nnc(CCCCCNC(=O)OC(C)(C)C)o2)c1C	-1.3%
CCCN(c1ccc(C(C)C)cc1)S(=O)(=O)c1c(C)[nH]c(=O)[nH]c1=O	-0.3%
COc1cccc(-c2nc3n(n2)C(c2ccccc2Cl)C(C(N)=O)=C(C)N3)c1 (configuration not stated)	-0.2%
CCCS(=O)(=O)N1CCCC(C(=O)NCc2ccco2)C1 (configuration not stated)	0.6%
COc1ccc2c(c1)OC(O)(C(F)(F)C(F)F)CC2=O (configuration not stated)	12% (active)
CCOc1cc(NC(=O)c2ccco2)c(OCC)cc1NC(=O)COc1ccccc1	9.5% (active)
Cc1nc2ccc(NC(=O)N3CCC(c4ccccc4)C3)cc2nc1C (configuration not stated)	-0.6%
Cn1nc(-c2ccc(N3CCOCC3)c(NC(=O)c3ccccc3)c2)c2ccccc2c1=O	-1%

SMILES	activation
Cc1nc2ccccc2c2oc(C(=O)NCCCN3CCC(C)CC3)cc12	-0.7%
CC1CN(C2CCCCC2)c2nc3c(c(=O)n(C)c(=O)n3C)n2C1 (configuration not stated)	-0.2%
Cc1ccc(C(=O)NCCNS(=O)(=O)c2ccccc2)cc1	-1.7%
Cn1c(C(=O)NCCCN2CCN(c3cccc(Cl)c3)CC2)cc2c(=O)n(C)c3ccccc3c21	14.6% (active)
Cc1ccc2nc3n(c(=O)c2c1)CCC3	-0.8%
Cc1nnc(SCc2ccc(C(=O)c3ccc(Cl)cc3)o2)n1-c1ccccc1	0.9%
CN1CCN(CCCNC(=O)c2cc3c(=O)oc4ccccc4c3s2)CC1	14.9% (active)
N#Cc1nc(Cc2ccccc2)oc1NCCc1ccccc1	-0.8%
O=C(OCc1nnc(-c2ccccc2)o1)c1ccc2c(c1)C(=O)N(CCc1ccccc1)C2=O	0.4%
COc1ccc(C(=O)Nc2cccnc2)cc1C(=O)Nc1cccnc1	0.1%
Cc1ccc(-c2cc(C(F)(F)F)n3nc(C(=O)N4CCCC4)cc3n2)cc1	0.8%
O=C(Nc1c(-c2ccccc2)nc2c(Br)cc(Br)cn12)c1ccco1	-0.3%
O=C(Nc1c(Cl)cccc1Cl)C1CCC1	0.5%
CCOc1ccc2nc(NC(=O)CSc3nc4c(c(=O)n(C)c(=O)n4C)n3CC)sc2c1	-0.3%
CCN(CC)C(=O)CCC(=O)Nc1ccc(C(=O)OC)cc1	20.5% (active)
CCc1c(C)sc(NC(=O)c2ccc(Br)o2)c1C(=O)OC	0.2%
COc1cccc(OC)c1C(=O)Nc1nnc(C(C)C)s1	-0.1%
Cn1c(CN2CCOCC2)nc2cc(NC(=O)c3ccc(Cl)cc3)ccc21	0.6%
COc1ccc(OCC(=O)OCC(=O)Nc2ccc(S(=O)(=O)N3CCCCC3)cc2)cc1	-0.3%
Cc1ccc(C(C(=O)NCc2ccco2)N(CC2CCCO2)C(=O)Cn2nnc3ccccc32)cc1 (configuration not stated)	0.3%
CCCCN(C)C(=O)c1ccc2c(c1)N(CC)C(=O)c1ccccc1S2(=O)=O	-1.1%

SMILES	activation
Nc1nnnn1/N=C/c1cccs1	-0.8%
O=C(O)CCN1C(=O)CC2(CCCCC2)C1=O	9.8% (active)
CCc1ccc(Nc2ncc3c(n2)CC(c2ccco2)CC3=O)cc1 (configuration not stated)	-0.5%
O=C(CCS(=O)(=O)Cc1ccccc1F)NCCCN1CCCCC1	-1.2%
O=C(CCn1c(=O)[nH]c2ccccc2c1=O)NCCCN1CCN(c2cccc(Cl)c2)CC1	11.7% (active)
O=S(=O)(NCc1ccccc1Cl)c1cnc[nH]1	0.3%
Cc1ccccc1NC(=O)c1cnn(-c2ccccc2)c1NC(=O)c1ccco1	0.5%
CCOC(=O)c1cc2c(n(-c3ccc(C)cc3)c1=O)CCCC2=O	0.8%
NC(CSC12CC3CC(CC(C3)C1)C2)C(=O)O (configuration not stated)	0.4%
Cc1cc(C)c(C)c(S(=O)(=O)Nc2ccc(O)cc2)c1C	-0.5%
CCOc1ccc(C(CC(=O)O)NC(=O)COc2ccccc2)cc1 (configuration not stated)	-1.3%
CN1CCN(Cc2c(O)ccc3c2oc(=O)c2ccccc23)CC1	-1.2%
O=C(Nc1ccccc1)N(Cc1cccnc1)Cc1ccco1	10.7% (active)
CC1(C)CN=C(N2CCN(c3ncnc4sc5c(c34)CCCC5)CC2)S1	-0.6%
O=C(CCCn1c(=O)[nH]c2cc(Cl)ccc2c1=O)NCCN1CCN(c2ccccc2)CC1	1%
CCn1c(=O)cc(OCC(=O)NCCCN2CCN(c3cccc(Cl)c3)CC2)c2ccccc21	7.6%
CCc1nnc(NC(=O)CSc2nc3c(c(=O)n2-c2ccccc2OC)SCC3)s1	-0.6%
COC(=O)c1ccc(CSc2nc3ccccc3c(=O)n2-c2cccc(OC)c2)o1	1.3%
COc1ccc(S(=O)(=O)Nc2c(C)n(C)n(-c3ccccc3)c2=O)cc1	-1.6%
CN(C)CCNC(CC(=O)Nc1ccc(Cl)c(Cl)c1)C(=O)O (configuration not stated)	0.3%
